The values below come from PubChem BioAssay AID686979 (National Center for Advancing Translational Sciences (NCATS), 2013).

Among all 420,000 compounds or so, about 50,000 (12%) were called active. Not shown: some 26% with an inconclusive outcome. The entries come from a sample that favours actives as a whole. Unmarked numbers belong to inactive results. The call rests on the fitted dose curve; in most records, active means well fitted inhibition curve with a large enough effect; inconclusive means small, poorly fitted or top-dose-only effect; inactive means flat fitted curve, though single readings scatter.
On the % scale 0 is the no-effect control and ±100 the full control effect; potency means the concentration at half of the fitted maximal effect.

This test in a line: qHTS for Inhibitors of human tyrosyl-DNA phosphodiesterase 1 (TDP1): qHTS in cells in presence of CPT. Further: nearly all actives have a fitted effect of over 55% in size. Particulars: chicken DT40 Tdp1-/-;hTDP1 cells + 20 nM CPT, ATP luminescence, 48 h; series mostly up to 46.2 µM; activity change, negative = growth inhibition: at the top concentration. Summed up:
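Cell growth measured by CellTiter-Glo luminescence after a minimum 48 h, 37 C compound exposure with 20 nM CPT in Tdp1-knockout DT40 cells stably expressing hTDP1, seeded 400/well; qHTS titration format.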
In general terms: Quantitative high-throughput screening tests each substance at several concentrations.
On to `CC1CC=CCC12C(=O)NC(=S)NC2=O` (stereo not drawn), for which the Potency result was “inactive”.

For `CC(C)(C)c1ccc(S(=O)(=O)Nc2ccc(O)c(Sc3nc4ccccc4s3)c2)cc1`, the Potency was 18.4 µM (active).

For `O=C(CCCn1c(=O)[nH]c2cc(Cl)ccc2c1=O)N1CCC2(CC1)OCCO2`, the “activity change, negative = growth inhibition” value is -18.1%.

As to `Cc1cc(=O)oc2c(C)c(OCC(=O)N3CCN(Cc4ccc5c(c4)OCO5)CC3)ccc12`, the “activity change, negative = growth inhibition” value is -22.7%.

On to `CCN(CC)c1ccc([N+](=O)[O-])c2cccnc12`, for which the “activity change, negative = growth inhibition” value is 15.9%.

Regarding `CCOCCCNC(=O)c1c(NC(=O)c2nc(SC)ncc2Cl)sc2c1CCCC2`, the Potency is 6.51 µM (active).

Turning to `Cc1cccc(Cn2cccc(C(=O)Nc3ccc4c(c3)OCCO4)c2=O)c1`, the Potency is 9.2 µM (active).

Turning to `COc1ccc(CNC(=O)c2cc3c(-c4ccccc4F)nn(C)c3s2)c(OC)c1`, the Potency was 4.11 µM (active).

In the case of `O=C(NC(=S)N1C[C@H]2C[C@H](C1)c1cccc(=O)n1C2)c1ccc(F)cc1`, the “activity change, negative = growth inhibition” value was 5.87%.

For the compound `CNC(=S)N/N=C1\C2CN3CCN(C2)CC1(c1ccccc1)C3`, the “activity change, negative = growth inhibition” value was -7.02%.

`CC1(C)Cc2c(C#N)c(N3CCNCC3)nc(-c3ccco3)c2CS1`: the Potency is 18.4 µM (active).

Consider `Fc1ccc(N2CCN(Cc3ccc4c(c3)OCO4)CC2)cc1`, for which the “activity change, negative = growth inhibition” value is -24.2%.

As to `CC(=O)N(C1=NCCCS1)c1ccccc1F`, the “activity change, negative = growth inhibition” value is -4.78%.

Turning to `Cc1cc(C(=O)OCC(=O)Nc2c(F)cccc2F)c(C)n1C1CC1`, the “activity change, negative = growth inhibition” value was 1.17%.

Turning to `c1ccc(CCN2CCC3(CC2)OCCO3)cc1`, the “activity change, negative = growth inhibition” value is 5.99%.

Regarding `COC(=O)C1=C(c2ccc(F)cc2OCc2ccccc2)C[C@@H]2CC[C@H]1N2C(=O)NCc1ccc(OC)c(OC)c1`, the Potency is 18.4 µM (active).

On to `CC12CN3CC(C)(CN(C1)C3c1cccs1)C2` (stereo not drawn), for which the “activity change, negative = growth inhibition” value was -8.6%.

Consider `Cc1c(C(=O)O)cccc1-n1c(C)cc(/C=C2\C(=O)NC(=O)N(c3ccc4c(c3)OCO4)C2=O)c1C`, for which the “activity change, negative = growth inhibition” value is 22.5%.

For the compound `CCN1CC2C3CCC(C)(O3)C2C1` (stereo not drawn), the “activity change, negative = growth inhibition” value was 3.51%.

With `CC(C)(C)[C@]1(O)C[C@@H]2OC(=O)C[C@@]23C(=O)O[C@@H]2OC(=O)[C@H](O)[C@]213`, the Potency result was “inactive”.

On to `COC(=O)N(c1ccc(OC)cc1)P1(=S)OCCC(C)O1` (stereo not drawn), for which the Potency is 14.6 µM (active).

For the compound `COC(=O)C1=C(c2ccc(OCc3ccccc3)cc2)C[C@@H]2CC[C@H]1N2C(=O)NCc1cccc(F)c1`, the Potency is 25.9 µM (active).

With `CC(=C1C(=O)c2ccccc2C1=O)N1CCN(CCN=Cc2c(O)n(C)c(=O)n(C)c2=O)CC1`, the “activity change, negative = growth inhibition” value was -15%.

Regarding `Cc1cccc(-n2c(O)c(C=NC34CN5CN(CN(C5)C3)C4)c(=O)[nH]c2=O)c1`, the “activity change, negative = growth inhibition” value was 6.92%.

Turning to `O=C(N/N=C/c1c(O)n(C2CC2)c(=S)[nH]c1=O)c1ccccc1`, the “activity change, negative = growth inhibition” value is -2.43%.

Turning to `O=C(Nc1cccc2ccccc12)N1CCC2(CC1)OCCO2`, the “activity change, negative = growth inhibition” value is 1.32%.

For the compound `CCCCCCN=C(CC)c1c(O)n(CCCC)c(=O)[nH]c1=O`, the Potency is 14.6 µM (active).

As to `OC1/C(=C/c2ccc(C(F)(F)F)cc2)N2CCC1CC2` (stereo not drawn), the “activity change, negative = growth inhibition” value is -15%.

Regarding `CC1=CC(=O)C2=C(C)C[C@H](O)[C@H]3[C@H](C)C(=O)O[C@@H]3C12` (stereo partly drawn), the “activity change, negative = growth inhibition” value was -1.15%.

With `CCC1(CC(C)c2ccccc2)C(=O)NC(=O)NC1=O` (stereo not drawn), the “activity change, negative = growth inhibition” value is -0.717%.

For the compound `COC(=O)C1=C(c2ccc(F)cc2OCc2ccccc2)C[C@@H]2CC[C@H]1N2C(=O)NCc1ccc(Cl)cc1`, the Potency was 20.6 µM (active).

Turning to `C=Cn1ccnc1P(=S)(c1cc(N(CC)CC)ns1)c1nccn1C=C`, the “activity change, negative = growth inhibition” value is -23.1%.

On to `COC(=O)C[C@H]1CC[C@H]2NC[C@@H](O)COC[C@@H]2O1`, for which the “activity change, negative = growth inhibition” value was 0.913%.

On to `CCC(=O)OC(Cc1ccccc1)(c1ccccc1)C(C)CN(C)C` (stereo not drawn), for which the “activity change, negative = growth inhibition” value was -3.39%.

As for `CCOC(=O)c1cccc(C2=C(CNC(=O)c3ccncc3)[C@H]3CC[C@@H](C2)N3Cc2ccccc2)c1`, the “activity change, negative = growth inhibition” value was -27.1%.

On to `CN1CCC(N(C)Cc2cccnc2)CC1`, for which the “activity change, negative = growth inhibition” value was 10.3%.

Regarding `CC(=O)OC1C2(CC3N4C(=O)C5(CO)SSC4(CC31O)C(=O)N5C)OC(C)C(C)(C)C2=O` (stereo not drawn), the Potency is 0.146 µM (active).

On to `CC(=O)Cc1ccc(OC(C)C)cc1`, for which the “activity change, negative = growth inhibition” value is -0.0899%.

Take `CC(=O)C12CC(C)=C(C)CC1CC1C3CCC4=CC(=O)CCC4(C)C3CCC12C` (stereo not drawn): the Potency was 13 µM (active).

`CCN(N=Nc1nonc1OC)c1nonc1OC`: the Potency entry was “inactive”.

As for `CCN1CCN(Cc2cc(OC)c3c(c2)OCO3)CC1`, the “activity change, negative = growth inhibition” value is -11.6%.

For `CCOP(=O)(OCC)C(NC(=O)c1ccc(OC)cc1)C(Cl)(Cl)Cl` (stereo not drawn), the “activity change, negative = growth inhibition” value is -22.4%.

With `Cc1cc(C)c2c(c1)NP(=S)(c1ccccc1)N2` (stereo not drawn), the “activity change, negative = growth inhibition” value was -19.6%.

`Cc1ccc(C(C)C)c(OCC(=O)N2CCN(CC(=O)N3CCOCC3)CC2)c1`: the “activity change, negative = growth inhibition” value is 1.32%.

As to `CC(=O)c1c(O)c(C)c(O)c(Cc2c(O)c3c(c(C(=O)/C=C\c4ccccc4)c2O)OC(C)(C)C=C3)c1O`, the Potency is 13.3 µM (active).

For `O=c1c2ccccc2nc(/C=C/c2ccc(F)cc2)n1-c1ccccc1O`, the Potency was 23.1 µM (active).

Turning to `CC1N=C(N)OC1c1ccccc1` (stereo not drawn), the “activity change, negative = growth inhibition” value was -27.9% [at 92.5 µM].

Turning to `COC(=O)C(O)(c1ccc(NC(=O)c2ccco2)c(OC)c1)C(F)(F)F` (stereo not drawn), the “activity change, negative = growth inhibition” value is -6.8%.
